Data from PubChem BioAssay AID1159580 (chemical genetic matrix, 2015).
The campaign covered roughly 5,500 compounds. About 2,000 (36%) were called active. Roughly 18% stayed inconclusive and do not appear here. No stated cut-off is given here; in the data, active means normalized growth mostly below about 0.91 (no sharp cut-off); inconclusive means no clear call, values can overlap the other calls; inactive means mostly above about 0.92. This is one part of the list.

Experiment: chemical genetic growth profiling, strain panel (AID 1159580);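 further: tested at 20 µM; growth read once vehicle control cultures reached saturation at 30 °C; 1 = growth at the plate median or of vehicle wells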
Conditions: growth OD

Measured: normalized growth

Cc1cc(C(C)(C)C)c(O)c(C(C)(C)C)c1
active: S. cerevisiae deletion strains, locus YLR113W, strain HOG1, stronger effect = lower value 0.85 | S. cerevisiae deletion strains, locus YLR221C, strain rsa3, stronger effect = lower value 0.853 | S. cerevisiae deletion strains, locus YNL233W, strain BNI4, stronger effect = lower value 0.844 | S. cerevisiae deletion strains, locus YOL012C, strain htz1 2.14 [resistant]
inactive: S. cerevisiae deletion strains, locus YJR075W, strain HOC1, stronger effect = lower value 0.929 | S. cerevisiae deletion strains, locus YKL009W, strain mrt4, stronger effect = lower value 1 | S. cerevisiae deletion strains, locus YKL068W, stronger effect = lower value 0.978 | S. cerevisiae deletion strains, locus YKL085W, strain MDH1 (second series), stronger effect = lower value 1 | S. cerevisiae deletion strains, locus YKL085W, strain MDH1, stronger effect = lower value 1 | S. cerevisiae deletion strains, locus YKL160W, strain elf1, stronger effect = lower value 1 | S. cerevisiae deletion strains, locus YKL190W, strain CNB1, stronger effect = lower value 0.96 | S. cerevisiae deletion strains, locus YKR001C, strain vps1, stronger effect = lower value 0.927 | S. cerevisiae deletion strains, locus YKR026C, strain gcn3, stronger effect = lower value 0.978 | S. cerevisiae deletion strains, locus YKR091W, strain srl3, stronger effect = lower value 0.986 | S. cerevisiae deletion strains, locus YLL001W, strain dnm1, stronger effect = lower value 0.99 | S. cerevisiae deletion strains, locus YLL026W, stronger effect = lower value 0.954 | S. cerevisiae deletion strains, locus YLL041C, strain sdh2, stronger effect = lower value 0.978 | S. cerevisiae deletion strains, locus YLR027C, strain aat2, stronger effect = lower value 0.932 | S. cerevisiae deletion strains, locus YLR039C, strain RIC1, stronger effect = lower value 0.861 | S. cerevisiae deletion strains, locus YLR058C, strain SHM2, stronger effect = lower value 0.964 | S. cerevisiae deletion strains, locus YLR102C, strain apc9, stronger effect = lower value 0.989 | S. cerevisiae deletion strains, locus YLR258W, strain gsy2, stronger effect = lower value 0.997 | S. cerevisiae deletion strains, locus YLR262C, strain YPT6 (second series), stronger effect = lower value 0.956 | S. cerevisiae deletion strains, locus YLR262C, strain YPT6, stronger effect = lower value 0.85 | S. cerevisiae deletion strains, locus YLR268W, strain sec22, stronger effect = lower value 0.944 | S. cerevisiae deletion strains, locus YLR320W, strain mms22, stronger effect = lower value 0.904 | S. cerevisiae deletion strains, locus YLR330W, strain CHS5, stronger effect = lower value 0.99 | S. cerevisiae deletion strains, locus YLR342W, strain FKS1 (second series), stronger effect = lower value 1.09 | S. cerevisiae deletion strains, locus YLR342W, strain FKS1, stronger effect = lower value 0.975 | S. cerevisiae deletion strains, locus YLR357W, strain rsc2, stronger effect = lower value 0.966 | S. cerevisiae deletion strains, locus YLR370C, strain arc18, stronger effect = lower value 0.986 | S. cerevisiae deletion strains, locus YLR371W, strain rom2, stronger effect = lower value 1.01 | S. cerevisiae deletion strains, locus YLR384C, strain iki3, stronger effect = lower value 0.971 | S. cerevisiae deletion strains, locus YLR418C, strain cdc73, stronger effect = lower value 0.855 | S. cerevisiae deletion strains, locus YML016C, strain PPZ1, stronger effect = lower value 0.997 | S. cerevisiae deletion strains, locus YML032C, strain rad52, stronger effect = lower value 0.973 | S. cerevisiae deletion strains, locus YML120C, strain ndi1, stronger effect = lower value 0.938 | S. cerevisiae deletion strains, locus YML124C, strain tub3, stronger effect = lower value 0.995 | S. cerevisiae deletion strains, locus YMR058W, strain fet3, stronger effect = lower value 0.968 | S. cerevisiae deletion strains, locus YMR078C, strain ctf18, stronger effect = lower value 0.995 | S. cerevisiae deletion strains, locus YMR125W, strain sto1, stronger effect = lower value 0.989 | S. cerevisiae deletion strains, locus YMR129W, stronger effect = lower value 1 | S. cerevisiae deletion strains, locus YMR205C, strain PFK2, stronger effect = lower value 0.998 | S. cerevisiae deletion strains, locus YMR223W, strain ubp8, stronger effect = lower value 0.958 | S. cerevisiae deletion strains, locus YMR231W, strain pep5, stronger effect = lower value 0.989 | S. cerevisiae deletion strains, locus YMR263W, strain SAP30, stronger effect = lower value 0.898 | S. cerevisiae deletion strains, locus YMR307W, strain GAS1, stronger effect = lower value 0.901 | S. cerevisiae deletion strains, locus YNL067W, strain RPL9B, stronger effect = lower value 0.926 | S. cerevisiae deletion strains, locus YNL071W, strain lat1, stronger effect = lower value 0.997 | S. cerevisiae deletion strains, locus YNL128W, strain TEP1, stronger effect = lower value 0.874 | S. cerevisiae deletion strains, locus YNL153C, strain GIM3, stronger effect = lower value 0.917 | S. cerevisiae deletion strains, locus YNL183C, strain NPR1, stronger effect = lower value 0.938 | S. cerevisiae deletion strains, locus YNL209W, strain ssb2, stronger effect = lower value 0.993 | S. cerevisiae deletion strains, locus YNL248C, strain rpa49, stronger effect = lower value 0.904 | S. cerevisiae deletion strains, locus YNL250W, strain rad50, stronger effect = lower value 0.993 | S. cerevisiae deletion strains, locus YNL271C, strain bni1, stronger effect = lower value 1 | S. cerevisiae deletion strains, locus YNL298W, strain CLA4, stronger effect = lower value 0.962 | S. cerevisiae deletion strains, locus YNL307C, strain MCK1, stronger effect = lower value 0.98 | S. cerevisiae deletion strains, locus YNL322C, strain KRE1 (second series), stronger effect = lower value 1.01 | S. cerevisiae deletion strains, locus YNL322C, strain KRE1, stronger effect = lower value 0.975 | S. cerevisiae deletion strains, locus YNR049C, strain mso1, stronger effect = lower value 0.982 | S. cerevisiae deletion strains, locus YNR052C, strain pop2, stronger effect = lower value 1 | S. cerevisiae deletion strains, locus YOL006C, strain TOP1, stronger effect = lower value 0.888 | S. cerevisiae deletion strains, locus YOL147C, strain pex11, stronger effect = lower value 0.996 | S. cerevisiae deletion strains, locus YOR001W, strain rrp6, stronger effect = lower value 0.916 | S. cerevisiae deletion strains, locus YOR061W, strain CKA2, stronger effect = lower value 0.966 | S. cerevisiae deletion strains, locus YOR069W, strain VPS5, stronger effect = lower value 0.997 | S. cerevisiae deletion strains, locus YOR070C, strain gyp1, stronger effect = lower value 0.957 | S. cerevisiae deletion strains, locus YOR080W, strain dia2, stronger effect = lower value 0.99 | S. cerevisiae deletion strains, locus YOR083W, strain WHI5, stronger effect = lower value 0.986 | S. cerevisiae deletion strains, locus YOR106W, strain vam3, stronger effect = lower value 0.966 | S. cerevisiae deletion strains, locus YOR136W, strain idh2, stronger effect = lower value 0.974 | S. cerevisiae deletion strains, locus YOR144C, strain elg1, stronger effect = lower value 0.987 | S. cerevisiae deletion strains, locus YOR184W, strain ser1, stronger effect = lower value 1.01 | S. cerevisiae deletion strains, locus YOR231W, strain MKK1, stronger effect = lower value 0.916 | S. cerevisiae deletion strains, locus YOR265W, strain rbl2, stronger effect = lower value 0.992 | S. cerevisiae deletion strains, locus YOR270C, strain vph1, stronger effect = lower value 0.84 | S. cerevisiae deletion strains, locus YOR290C, strain snf2, stronger effect = lower value 0.954 | S. cerevisiae deletion strains, locus YOR316C, strain cot1, stronger effect = lower value 0.992 | S. cerevisiae deletion strains, locus YPL051W, strain arl3, stronger effect = lower value 0.954 | S. cerevisiae deletion strains, locus YPL055C, strain LGE1, stronger effect = lower value 0.798 | S. cerevisiae deletion strains, locus YPL078C, strain atp4, stronger effect = lower value 0.99 | S. cerevisiae deletion strains, locus YPL106C, strain sse1, stronger effect = lower value 0.917 | S. cerevisiae deletion strains, locus YPL240C, strain hsp82, stronger effect = lower value 0.985 | S. cerevisiae deletion strains, locus YPL241C, strain CIN2, stronger effect = lower value 0.98 | S. cerevisiae deletion strains, locus YPL256C, strain CLN2, stronger effect = lower value 0.922 | S. cerevisiae deletion strains, locus YPR119W, strain clb2, stronger effect = lower value 0.995 | S. cerevisiae deletion strains, locus YPR141C, strain kar3, stronger effect = lower value 0.97 | S. cerevisiae deletion strains, locus YPR163C, strain tif3, stronger effect = lower value 0.981 | S. cerevisiae deletion strains, locus YPR167C, strain met16, stronger effect = lower value 0.985 | S. cerevisiae deletion strains, strain wtn01, stronger effect = lower value 0.938 | S. cerevisiae strains, strain wild type, stronger effect = lower value 0.933
